Screens (PubChem BioAssay)
A selection: hits, their analogues and other compounds. The true share with any hit is near 18%.
DT40 TDP1 no CPT: qHTS for Inhibitors of human tyrosyl-DNA phosphodiesterase 1 (TDP1): qHTS in cells in absence of CPT; DT40 Tdp1-/- hTDP1 cells, no CPT, ATP luminescence, 48 h; Potency, µM (doses to about 46.2 µM), hits mostly inhibitors; 15% of 420,000 active; also: nearly all actives have a fitted effect of over 55% in size
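No-CPT arm: Tdp1-/-;hTDP1 DT40 cells (400/well) plus compounds, incubated ≥48 hr at 37 °C. Readout CellTiter-Glo luminescence.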
CtBP-E1A blk: qHTS Assay for Inhibitors of the CtBP/E1A Interaction. AlphaScreen GST-E1A/His-CtBP binding, 1536-well; hits give low values. activity change, % (test concentration not listed). 0.49% of 340,000 active. AID 651724, 2012; in the data active = activity change below about -65%; inconclusive = mostly about -30% to -63%
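Homogeneous bead-based format: GST-tagged E1A captured on glutathione donor beads, His-tagged CtBP on nickel acceptor beads; compounds precede bead addition by 2 h at 37 °C.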
DT40 TDP1 CPT: qHTS for Inhibitors of human tyrosyl-DNA phosphodiesterase 1 (TDP1): qHTS in cells in presence of CPT. chicken DT40 Tdp1-/-;hTDP1 cells + 20 nM CPT, ATP luminescence, 48 h. Potency, µM (highest dose often 46.2 µM), actives largely listed as inhibitors. 12% of 420,000 active. AID 686979, 2013; also: nearly all actives have a fitted effect of over 55% in size
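Chicken DT40 Tdp1-/- cells stably complemented with human TDP1 were seeded at 400 cells/well in medium containing 20 nM camptothecin, exposed to pin-transferred compounds, and grown at 37 °C for at least 48 hr. Viability was read as ATP luminescence.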
Six1-Eya2 inh: qHTS Assay for Inhibitors of the Six1/Eya2 Interaction; Homeobox protein SIX1 (Homo sapiens) + Protein phosphatase EYA2 (Homo sapiens), …; AlphaScreen GST-Six1/His-Eya2 binding, biochemical; hits give low values; activity change, % (concentration not given with the values); 0.56% of 360,000 active; AID 651725, 2012; in the data active = activity change below about -65%; inconclusive = mostly about -30% to -63%
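AlphaScreen luminescence read after one hour at 37 °C in darkness. Pin-transferred compounds met GST-Six1 and His-Eya2 protein (5X stock 250 nM/500 nM) plus glutathione donor and Ni-chelate acceptor beads (5X, 50 ug/mL).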
IL1B secr inh: qHTS for Inhibitors of Inflammasome Signaling: IL-1-beta AlphaLISA Primary Screen | AID 743279, 2014 | THP-1 LPS/ATP IL-1B secretion, AlphaLISA, 16 h; hits give low values | 4.7% of 360,000 active | activity change, % at 57.5 µM; in the data active = activity change below about -50%; inconclusive = mostly about -30% to -49%
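THP-1 cells pretreated 1 hr with compounds (up to 57.5 uM final), then stimulated with LPS (250 ng/mL final) plus ATP (1.25 mM final); secreted IL-1B measured by AlphaLISA after 16 hr, decreased signal indicating inhibition.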
TDP1 inh: qHTS Assay for Inhibitors of Tyrosyl-DNA Phosphodiesterase (TDP1) | recombinant TDP1, AlphaScreen DNA substrate cleavage | Potency, µM (series often up to 130 µM), most hits filed as inhibitors | 0.28% of 350,000 active; also: nearly all actives have a fitted effect of over 40% in size
Target sequence (Q9NUW8 whole entry, looked up): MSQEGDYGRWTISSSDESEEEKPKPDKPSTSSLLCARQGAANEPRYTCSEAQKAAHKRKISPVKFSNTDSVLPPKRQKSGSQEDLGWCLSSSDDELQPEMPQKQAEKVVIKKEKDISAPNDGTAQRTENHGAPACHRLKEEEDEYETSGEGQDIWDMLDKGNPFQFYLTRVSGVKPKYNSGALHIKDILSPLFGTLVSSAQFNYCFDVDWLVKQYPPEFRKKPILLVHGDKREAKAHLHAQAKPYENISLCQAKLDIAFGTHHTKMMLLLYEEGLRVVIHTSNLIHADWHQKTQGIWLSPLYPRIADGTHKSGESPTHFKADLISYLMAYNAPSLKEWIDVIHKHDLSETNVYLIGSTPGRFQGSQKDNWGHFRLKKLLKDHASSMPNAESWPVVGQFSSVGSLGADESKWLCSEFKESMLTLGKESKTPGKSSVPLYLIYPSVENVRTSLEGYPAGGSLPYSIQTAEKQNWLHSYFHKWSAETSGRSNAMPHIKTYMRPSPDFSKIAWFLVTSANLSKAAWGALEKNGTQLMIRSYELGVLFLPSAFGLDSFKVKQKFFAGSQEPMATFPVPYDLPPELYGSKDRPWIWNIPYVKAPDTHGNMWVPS
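Steps: enzyme plus compound, 15 min RT; add biotin/phosphotyrosine-FITC oligonucleotide (15 nM final), react 5 min; add donor/acceptor beads (10 ug/ml final), 10 min; read AlphaScreen. Tdp1 at 1 nM final.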
A number is an active result; – = inactive; ? = inconclusive; · = no result shown; [ ] = remark or other dose. Unless noted, calls follow the shape of the dose curve; as a rule, active = well fitted curve in the direction sought with a large enough effect; inconclusive = small, poorly fitted or top-dose-only effect, or another doubt; inactive = no such curve, though single readings can be large; an effect the other way counts as inactive or inconclusive.

SMILES	DT40 TDP1 no CPT	CtBP-E1A blk	DT40 TDP1 CPT	Six1-Eya2 inh	IL1B secr inh	TDP1 inh
Cc1cccc(Cc2c(C)nc3nc(SCC(=O)O)nn3c2C)c1	–	–	–	–	–	–
COc1ccc(F)cc1S(=O)(=O)n1nnc2ccccc21	?	?	?	-68	–	–
CCCCOC(=O)c1ccc(NC(=O)c2nn(C)cc2Br)cc1	–	–	–	–	?	–
COc1ccccc1N1CCN(C(=O)C(C)NC(=O)c2ccco2)CC1 (stereo unspecified)	–	–	–	–	–	–
CCOC(=O)C1=C(c2ccccc2)O/C(=C(/C#N)C(F)(F)F)S1	·	·	·	·	·	–
Cc1nc(N2CCN(Cc3ccccc3)CC2)nc2c1C(=O)CCC2	16.4µM	–	23.1µM	–	–	–
O=C(CCc1nc2ccccc2c(=O)[nH]1)Nc1ccc(F)c([N+](=O)[O-])c1	?	–	?	–	–	–
Clc1ccc(-c2ccnc(Oc3cc(Cl)ccc3Cl)n2)cc1	–	–	–	–	–	–
Cc1cccc(C)c1NC(=O)C(c1cc2ccccc2o1)N1CCC(c2ccccc2)CC1 (stereo unspecified)	15µM	–	16µM	–	–	·
C(=C\c1ccnc2ccccc12)/c1ccc(N2CCNCC2)cc1	14µM	·	?	·	·	·
Cn1c(=O)cc(SCC(=O)N2CCN(c3ccccc3)CC2)c2ccccc21	?	–	16µM	–	–	–
CC(C)(C)OC(=O)N1CCC(c2c(C(=O)N3CCCCC3)cnn2-c2ccccc2Cl)CC1	?	·	18µM	·	·	–
CN1CCN(c2nc(Nc3cccc(C(F)(F)F)c3)nc(N3CCOCC3)n2)CC1	?	–	?	–	-59	–
O=S(=O)(/C(=C/c1ccc(C(F)(F)F)cc1)c1nc2ccccc2[nH]1)c1ccccc1	2.91µM	–	2.59µM	–	-103.6	–
Cc1cc(=O)c2ccccc2n1Cc1ccccc1	16.4µM	–	?	–	-50.4	–
CCOC(=O)C1C(c2ccc(OC)cc2)N(C)OC1(O)C(F)(F)F (stereo unspecified)	–	–	–	–	–	–
CN(CC(=O)Nc1c(Cl)cccc1Cl)C(=O)CCC(=O)c1ccccc1	–	–	–	–	–	–
COc1ccc(-c2csc(C(O)c3ccc(F)cc3)n2)cc1 (stereo unspecified)	?	–	?	–	–	·
O=C(c1cc2nc(-c3ccccc3)cc(-c3ccccc3)n2n1)N1CCCC1	?	–	?	–	-66.9	–
CCC(=O)N1c2ccccc2CC1C(=O)NCc1ccc(OC(C)C)cc1 (stereo unspecified)	?	·	?	·	·	–
Cc1cccn2c(=O)c3cc(C(=O)NC4CCCCC4)n(C)c3nc12	3.26µM	–	4.61µM	–	–	–
Cc1scc(C(=O)NNC(=S)NC(C)c2ccccc2)c1C (stereo unspecified)	20.6µM	–	16.4µM	–	–	–
Cc1ccc2nc(NNC(=O)c3ccc(S(=O)(=O)N4CCc5ccccc5C4)cc3)sc2c1	5.2µM	–	2.9µM	–	–	–
O=C(O)c1ccc(CNC(=O)c2ccc(S(=O)(=O)N3CCCC3)cc2)cc1	–	–	–	–	–	·
COc1ccccc1N1CCN(CC(O)COCCOc2ccc(Br)cc2)CC1 (stereo unspecified)	?	–	16.4µM	–	–	–
SMILES	DT40 TDP1 no CPT	CtBP-E1A blk	DT40 TDP1 CPT	Six1-Eya2 inh	IL1B secr inh	TDP1 inh
N#Cc1cccc(Oc2ccc(S(=O)(=O)N3CCCC3)cn2)c1	–	–	–	–	–	–
Oc1ccc(Cl)cc1CNCC1CCCO1 (stereo unspecified)	?	–	?	–	–	–
CN1CCN(C2=Cc3cc(Cl)ccc3Sc3cc(F)ccc32)CC1	29.1µM	–	?	–	-100.1	–
Cc1cc(C)cc(NC(=O)CSc2nc(N)c(NC(=O)c3ccc(Br)o3)c(=O)[nH]2)c1	–	–	–	–	–	–
Cc1cc(C)nc(/N=C(\N)N(Cc2ccccc2)Cc2ccccc2)n1	?	–	?	–	-72.0	–
Cc1c(N2C(=O)/C(=C/c3ccc(N(C)C)cc3)N(C)C2=S)c(=O)n(-c2ccccc2)n1C	–	–	–	–	–	·
COc1ccc(C(=O)C2CCCN(Cc3cnc(N4CCCC4)s3)C2)cc1OC (stereo unspecified)	?	·	–	–	–	–
CC(=O)Nc1ccc(NC(=O)COc2ccc([N+](=O)[O-])cc2)cc1	–	–	–	–	–	–
CCOCCCn1c(=S)[nH]c2cc(C(=O)N3CCN(C)CC3)ccc2c1=O	–	–	–	–	–	–
O=C(Nc1cccc(NC(=O)c2ccccc2[N+](=O)[O-])n1)c1ccccc1[N+](=O)[O-]	9.2µM	–	6.5µM	–	–	–
COCCN1CCC(CNCc2cn(-c3cc(C)ccc3C)nc2-c2ccccc2)C1 (stereo unspecified)	6.5µM	·	?	–	–	–
CN(C)C(=O)c1ccc(-c2nc(NCc3cccs3)c3ccccc3n2)cc1	?	·	?	·	·	–
O=C(Nc1c(Cl)ccc2nsnc12)c1ccc([N+](=O)[O-])o1	?	–	?	–	-97.9	–
O=[N+]([O-])c1ccc(O)c(C2=NNC(c3ccccc3F)C2)c1 (stereo unspecified)	16µM	–	23µM	–	-58	·
O=C(Nc1ccccc1N1CCOCC1)c1cccc2c(Br)cccc12	18.4µM	·	?	–	–	·
O=C(NCC1CCC2(CCN(Cc3c[nH]c4ccccc34)CC2)O1)C1CCOCC1 (stereo unspecified)	–	·	–[9.04 µM]	·	·	·
CN(C(=O)COC(=O)/C=C/c1ccc2c(c1)OCO2)c1c(N)n(Cc2ccccc2)c(=O)[nH]c1=O	–	–	?	–	–	·
Clc1ccc(/C=N\Nc2ccccc2)cc1	–	·	–	–	–	·
O=C(COc1ccc(Cl)c(Cl)c1)NN1C(=O)C2C(C1=O)C1C=CC2C12CC2 (stereo unspecified)	18.4µM	·	–	–	–	–
